Several values for one entry are separate records, joined by “and”; a condition that tells them apart may be missing. Equal entries are not always repeated. Results filed as inconclusive are left out. A call without a number means that no potency is given here. The source holds several records for some structures; these can differ, active in one and inactive in another. Activity calls are given as the source filed them. Unless noted, the call rests on the fitted dose curve; in most records, active means well fitted curve in the direction sought with a large enough effect in the repeat runs; inconclusive means weak or mixed curves; inactive means no such curve, though single readings can be large; an effect the other way counts as inactive or inconclusive.
How the values were obtained:
[1] = qHTS assay to identify small molecule agonists of H2AX - cell viability counter screen (AID 1224847; calls by dose curve; further: nearly all actives have a fitted effect of over 30% in size; further: potency means the concentration at half of the fitted maximal effect)
Procedure, shortened: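 CHO-K1 wt, 1000 cells/well, o/n 37C; cpds 15 conc, 3 h 37C, 0.76% DMSO; CellTiter-Glo, 30 min RT, luminescence.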

[2] = qHTS RealTime-Glo MT Cell Viability Assay in HEK293 cells - 32 hour (AID 1224868); further: nearly all actives have a fitted effect of over 50% in size; further: potency means the concentration at half of the fitted maximal effect
Procedure, shortened: (§1)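 Assay medium contained NanoLuc luciferase plus cell-permeant prosubstrate, added with HEK293 cells at 600 cells/well. After 5 h at 37 C/5% CO2 compounds were added; plates stayed at 37 C for 40 h with serial luminescence reads.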

[3] = A CellTox Green Cytotoxicity Assay to monitor cytotoxicity in HEK293 cells - 0 hour (AID 1224869); further: nearly all actives have a fitted effect of over 50% in size
Procedure, shortened: (§2)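 Nonlytic real-time cytotoxicity: HEK293 + CellTox Green reagent plated, 5 h preincubation, pintool compound addition (23 nL in DMSO), 37 C for 40 h, fluorescence measured at successive time points.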

[4] = qHTS RealTime-Glo MT Cell Viability Assay in HepG2 cells - 40 hour (AID 1224870); further: nearly all actives have a fitted effect of over 50% in size
Procedure, shortened: (§3)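 HepG2 cells (600/well) mixed with RealTime-Glo MT reagent, settled 5 h at 37 C/5% CO2 before compound addition. Nonlytic NanoLuc luminescence from viable-cell prosubstrate reduction read repeatedly during 40 h treatment at 37 C.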

[5] = A CellTox Green Cytotoxicity Assay to monitor cytotoxicity in HEK293 cells - 40 hour (AID 1224871); further: nearly all actives have a fitted effect of over 45% in size; further: potency means the concentration at half of the fitted maximal effect
Procedure, shortened: as §2

[6] = qHTS RealTime-Glo MT Cell Viability Assay in HEK293 cells - 16 hour (AID 1224872); further: nearly all actives have a fitted effect of over 50% in size; further: potency means the concentration at half of the fitted maximal effect
Procedure, shortened: as §1

[7] = qHTS RealTime-Glo MT Cell Viability Assay in HepG2 cells - 8 hour (AID 1224873); further: nearly all actives have a fitted effect of over 55% in size; further: potency means the concentration at half of the fitted maximal effect
Procedure, shortened: as §3

[8] = qHTS RealTime-Glo MT Cell Viability Assay in HEK293 cells - 40 hour (AID 1224874); conditions: RealTime-Glo luminescence; max response: stronger effect = lower value; further: nearly all actives have a fitted effect of over 50% in size; further: potency means the concentration at half of the fitted maximal effect
Procedure, shortened: (§4)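 Cells were seeded together with NanoLuc luciferase and a prosubstrate that viable cells reduce to a luciferase substrate. After a 5 h incubation at 37 C/5% CO2, compounds were added and luminescence was measured repeatedly during 40 h of treatment.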

[9] = qHTS RealTime-Glo MT Cell Viability Assay in HepG2 cells - 32 hour (AID 1224877); further: nearly all actives have a fitted effect of over 55% in size; further: potency means the concentration at half of the fitted maximal effect
Procedure, shortened: (§5)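 qHTS, HepG2, 600 cells/well, RealTime-Glo (NanoLuc + prosubstrate) added with cells; 5 h preincubation; DMSO compound addition; 37 C; luminescence at 0/8/16/24/32/40 h.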

[10] = A CellTox Green Cytotoxicity Assay to monitor cytotoxicity in HepG2 cells - 40 hour (AID 1224879); further: nearly all actives have a fitted effect of over 40% in size; further: potency means the concentration at half of the fitted maximal effect
Procedure, shortened: (§6)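 Read-out is fluorescence of a cyanine dye excluded from live cells that stains DNA of dead HepG2 cells, with signal proportional to cytotoxicity. Plates were read at 0, 8, 16, 24, 32 and 40 h after compound addition.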

[11] = qHTS RealTime-Glo MT Cell Viability Assay in HEK293 cells - 0 hour (AID 1224880); further: top concentration of the series differs between compounds; nearly all actives have a fitted effect of over 45% in size
Procedure, shortened: as §4

[12] = qHTS assay to identify small molecule antagonists of the estrogen related receptor (ERR) signaling pathway from Tox21 library (AID 1224848); further: nearly all actives have a fitted effect of over 50% in size; further: potency means the concentration at half of the fitted maximal effect
Procedure, shortened: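 ERR reporter cell line (from NTP) seeded 2,000 cells/well, rested 6 h at 37 C/5% CO2, then pin-dosed with compounds in DMSO. After 18 h at 37 C, ONE-Glo added; luminescence read after 30 min at room temperature.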

[13] = qHTS assay to identify small molecule agonists of the estrogen related receptor (ERR) signaling pathway from Tox21 library (AID 1224849; calls by dose curve; further: nearly all actives have a fitted effect of over 15% in size); conditions: ERR reporter cell line, ONE-Glo luciferase, 18 h
Procedure, shortened: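 ERR cells, 6 h pre-incubation 37 C/5% CO2; cpd in DMSO pinned; 18 h 37 C; ONE-Glo added, 30 min RT; luminescence read. Agonist mode, qHTS.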

[14] = qHTS RealTime-Glo MT Cell Viability Assay in HepG2 cells - 24 hour (AID 1224867); further: nearly all actives have a fitted effect of over 50% in size; further: potency means the concentration at half of the fitted maximal effect
Procedure, shortened: as §5

[15] = A CellTox Green Cytotoxicity Assay to monitor cytotoxicity in HepG2 cells - 16 hour (AID 1224876); further: nearly all actives have a fitted effect of over 45% in size
Procedure, shortened: as §6

[16] = A CellTox Green Cytotoxicity Assay to monitor cytotoxicity in HEK293 cells - 24 hour (AID 1224875); further: nearly all actives have a fitted effect of over 45% in size
Procedure, shortened: as §2

[17] = A CellTox Green Cytotoxicity Assay to monitor cytotoxicity in HepG2 cells - 24 hour (AID 1224878); further: nearly all actives have a fitted effect of over 45% in size; further: potency means the concentration at half of the fitted maximal effect
Procedure, shortened: as §6

[18] = qHTS assay to identify small molecule agonists of H2AX (AID 1224845; active means well fitted activation curve with a large enough effect in the signal ratio in the repeat runs, not every such curve was filed as active; the % refers to the signal ratio; further: potency means the concentration at half of the fitted maximal effect)
Procedure, shortened: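 Wild-type CHO-K1 cells, plated overnight, exposed 3hr at 37C to 15 concentrations (0.76% DMSO final). Lysed, then HTRF anti-pH2AX (S139) cryptate and anti-H2AX-d2 antibodies, 24 hr room temperature; 665/620 nm emission read.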

SMILES | Potency [1] | Potency [2] | Potency [3] | Potency [4] | Potency [5] | Potency [6] | Potency [7] | max response [8] | Potency [9] | Potency [10] | Potency [11] | Potency [12] | activity change, positive = activation ([13]; at 42.5 µM (top of the series)) | activity change, positive = activation ([13]; at 92.4 µM (top of the series)) | Potency [14] | Potency [8] | Potency [15] | Potency [16] | Potency [17] | Potency [18]
Cc1cn([C@H]2C=C[C@@H](CO)O2)c(=O)[nH]c1=O | inactive | inactive | inactive | inactive | inactive | inactive | inactive | 3.84% (inactive) and 0.681% (inactive) | inactive | inactive | inactive |  |  |  |  |  |  |  |  | 
CC(C)NCC(O)c1ccc(O)c(O)c1 (configuration not stated) | inactive | 43.1 µM (active) and inactive | inactive | inactive | inactive | 48.4 µM (active) and inactive | inactive | 1.41% (inactive) | inactive | inactive | inactive | inactive | 7.23% (inactive) | 4.56% (inactive) and 1.6% (inactive) | inactive | 38.4 µM (active) | inactive |  |  | 
NC(=O)n1c(O)c(C(=O)c2cccs2)c2cc(Cl)ccc21 | inactive |  | inactive | inactive | inactive | inactive | inactive | 3.23% (inactive) | inactive | inactive |  |  |  |  | inactive |  | inactive | inactive | inactive | 
COc1ccc2cc(S(=O)(=O)N[C@H](CC(=O)N[C@H](Cc3ccc(CN4[C@H](C)CCC[C@@H]4C)cc3)C(=O)N(C)C(C)C)c3ccc4c(c3)OCO4)ccc2c1 |  |  | inactive |  | 52 µM (active) | 46.3 µM (active) | 52 µM (active) |  | 52 µM (active) | 52 µM (active) | inactive | 25.8 µM (active) |  | -76% (inactive) |  | 26.1 µM (active) |  |  | 52 µM (active) | 
COc1ccc(CN(CCN(C)C)c2ccccn2)cc1 | inactive |  | inactive |  | inactive |  |  |  |  | inactive |  |  |  |  |  |  |  |  | inactive | inactive
CC/C(=C(\c1ccccc1)c1ccc(OCCN(C)C)cc1)c1ccccc1 | 80.7 µM (active) [middle of 5 runs] |  | inactive |  | 24.7 µM (active) [middle of 5 runs] |  | 54.9 µM (active) and 19.7 µM (active) and 43.6 µM (active) |  | 30.9 µM (active) [middle of 4 runs] | 43.6 µM (active) [middle of 5 runs] |  |  |  |  | 38.9 µM (active) [middle of 4 runs] | 22.1 µM (active) [middle of 5 runs] |  |  |  | 50.5 µM (active)

From PubChem BioAssay (Tox21)
